Assay outcomes deposited in PubChem BioAssay by National Center for Advancing Translational Sciences (NCATS).
Only some compounds are listed: those with a hit (about 4.4% of all), similar ones and a draw of the others.
TRHR enhancer – TRH receptor (human) allosteric enhancement; P34981; TRHR cells, fluo-8 calcium fluorescence, EC20 TRH enhancement; actives 0.66% (n = 360,000); enhancement, % at 2 µM; in the data active = enhancement above about 30%; also: 0% is about no effect
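TRHR-expressing cells loaded with fluo-8 calcium dye were read kinetically (ex 480/em 530) during compound addition, then stimulated with an EC20 of TRH (10 nM final). Enhancement of the Gq-mediated intracellular calcium response was scored.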
TRHR agonist – agonists of human TRH receptor; P34981; TRHR cells, calcium flux fluo-8, FDSS agonist mode; activation, % at 2 µM; actives 0.18% (n = 360,000); AID 493084; also: 0% is about no effect
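In this calcium-flux screen, cells bearing human TRHR are dye-loaded with fluo-8, baselined for 10 cycles, then exposed to library compounds; positive kinetic calcium responses during the agonist phase mark hits, with TRH as control.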
D1 agonist – agonists of human D1 dopamine receptor | P21728 | HEK293 T-REx D1 cells, calcium flux, agonist mode | activation, % at 2 µM | actives 1% (n = 360,000); also: 0% is about no effect
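Inducible HEK293 T-REx D1 cells, force-coupled to calcium signalling, were plated at 4000 cells/well with tetracycline and held overnight at 30 C. After no-wash calcium dye loading, compound-evoked calcium rise over 180 s flagged agonists.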
D1 potentiator – enhances dopamine response at the human D1 receptor; HEK293 TREx D1 cells, calcium flux, dopamine EC20 potentiation; potentiation, % at 10 µM; actives 0.036% (n = 360,000); AID 504651; in the data active = potentiation above about 30%; also: 0% is about no effect
D1 antagonist – antagonists of human D1 dopamine receptor | P21728 | HEK293 TREx D1 cells, calcium flux, dopamine EC80; stronger effect = lower value | activity change, negative = inhibition, % at 10 µM | actives 3.2% (n = 360,000); in the data active = activity change below about -30%; also: % is scaled to controls: 0 for no effect and ±100 for the full control effect
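HEK293 T-REx cells expressing inducible, force-coupled D1 receptor; no-wash Ca dye, 30–90 min RT. Cmpd → 180 s read at 1 Hz → EC80 DA → 180 s read.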
USP1-UAF1 inh – blocks the human USP1/UAF1 deubiquitinase complex; O94782; Potency, µM (doses to about 57.1 µM), for inactives: at the top dose activity change, negative = inhibition, most hits filed as inhibitors; actives 0.23% (n = 390,000); recombinant USP1/UAF1, Ub-Rhodamine cleavage fluorescence; active = well fitted inhibition curve with a large enough effect; inconclusive = small, poorly fitted or top-dose-only effect; inactive = no such curve, though single readings can be large or run the other way; also: potency is read from the fitted curve at half-maximal effect; % is scaled to controls: 0 for no effect and ±100 for the full control effect; nearly all actives have a fitted effect of over 60% in size
Target sequence (O94782 whole entry, looked up): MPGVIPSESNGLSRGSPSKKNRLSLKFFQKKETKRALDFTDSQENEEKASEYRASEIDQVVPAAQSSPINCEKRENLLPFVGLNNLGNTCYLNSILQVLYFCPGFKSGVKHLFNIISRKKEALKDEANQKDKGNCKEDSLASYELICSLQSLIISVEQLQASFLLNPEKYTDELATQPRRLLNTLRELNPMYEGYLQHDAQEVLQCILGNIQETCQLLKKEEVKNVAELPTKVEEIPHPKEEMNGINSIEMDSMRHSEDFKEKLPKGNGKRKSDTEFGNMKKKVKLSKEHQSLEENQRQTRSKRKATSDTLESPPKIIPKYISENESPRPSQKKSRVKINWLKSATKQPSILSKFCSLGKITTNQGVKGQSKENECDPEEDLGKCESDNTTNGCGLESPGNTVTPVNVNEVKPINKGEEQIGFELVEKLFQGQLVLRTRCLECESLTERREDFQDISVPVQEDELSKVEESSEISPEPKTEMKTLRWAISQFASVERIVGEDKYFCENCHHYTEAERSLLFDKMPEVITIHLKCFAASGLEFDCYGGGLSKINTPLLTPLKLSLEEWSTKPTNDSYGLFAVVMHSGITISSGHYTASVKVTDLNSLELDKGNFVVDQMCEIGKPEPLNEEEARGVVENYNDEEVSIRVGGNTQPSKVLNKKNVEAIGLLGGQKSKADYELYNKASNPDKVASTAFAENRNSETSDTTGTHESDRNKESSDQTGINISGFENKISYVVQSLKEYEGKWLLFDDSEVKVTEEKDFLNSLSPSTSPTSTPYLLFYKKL
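USP1/UAF1 complex (1 nM) preincubated 15 min at room temperature with compound, then Ub-Rho substrate (150 nM final) added. Kinetic fluorescence at 480/540 nm over 6 reads at 60 s intervals; 50 mM HEPES pH 7.8, 0.5 mM EDTA, 0.1 mg/ml BSA, 1 mM TCEP, 0.01% Tween-20.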
Numbers without * were called inactive. Rule as the data show it, unless noted: active = activation above about 30%; inactive = the rest.

For CC1CCc2sc(C(=O)NC3CCN(Cc4ccccc4)CC3)cc2C1 (configuration not stated) the results were TRHR enhancer 11, TRHR agonist 0, D1 agonist 37*, D1 antagonist -16 and USP1-UAF1 inh -14%.
Screening Cc1ccc(S(=O)(=O)N2CCc3cc(C(=O)N(C)Cc4ccccc4)ccc32)cc1 returned TRHR enhancer -5, TRHR agonist -1, D1 agonist 2, D1 potentiator -3, D1 antagonist 1 and USP1-UAF1 inh -24%.
For CCC1=C(c2ccc(C)cc2)S(=O)(=O)N=C1N1CCC(C(=O)NCCc2cccc(OC)c2)CC1 the results were TRHR enhancer -4, TRHR agonist 0, D1 agonist 2, D1 potentiator -5, D1 antagonist -23 and USP1-UAF1 inh 6%.
Screening CCCCN(C)CCCNC(=O)c1cc(=O)[nH]c2ccc(S(=O)(=O)N3CCCCC3)cc12 returned TRHR enhancer 53*, TRHR agonist 0, D1 agonist 0, D1 potentiator -1, D1 antagonist 0 and USP1-UAF1 inh -5%.
Screening COc1ccc(Oc2nc3c(c(=O)n(C)c(=O)n3C)n2Cc2ccc(Cl)cc2Cl)cc1 returned TRHR enhancer 18, TRHR agonist 1, D1 agonist 2, D1 potentiator 0, D1 antagonist -6 and USP1-UAF1 inh 8%.
For N#Cc1nc(Nc2cccc3ccccc23)nc(NC2CCCC2)n1 the results were TRHR enhancer -6, TRHR agonist 2, D1 agonist 8, D1 potentiator -7 and D1 antagonist -35*.
Screening O=C(CN1C(=O)c2cccc3cccc1c23)Nc1ccc2c(c1)OCO2 returned TRHR enhancer 31*, TRHR agonist -2, D1 agonist 1, D1 potentiator 2, D1 antagonist 6 and USP1-UAF1 inh -8%.
CC(Oc1ccccc1)C(=O)OCC(=O)Nc1sccc1C(N)=O (configuration not stated) was read as TRHR enhancer -1, TRHR agonist 0, D1 agonist 14, D1 potentiator -3, D1 antagonist -34* and USP1-UAF1 inh -16%.
Screening COC(=O)C(C(=O)OC)C(C(C)C)C(C(=O)OC)C(=O)OC returned TRHR enhancer 40*, TRHR agonist 0, D1 agonist -1, D1 potentiator -7, D1 antagonist -5 and USP1-UAF1 inh -12%.
`CCCn1cc(SCC(=O)Nc2ccc3c(c2)OCO3)c2ccccc21` gave TRHR enhancer 1, TRHR agonist -1, D1 agonist -1, D1 potentiator 0, D1 antagonist -15 and USP1-UAF1 inh -19%.
`C=CCn1c(=N)n(CC(=O)c2ccc(Br)cc2)c2ccccc21` gave TRHR enhancer -3, TRHR agonist 0, D1 agonist 0, D1 potentiator 3, D1 antagonist -18 and USP1-UAF1 inh -2%.
COCCCNC(=O)Cn1ncc2c(=O)oc3ccccc3c21 was read as TRHR enhancer 4, TRHR agonist 1, D1 agonist 4, D1 potentiator -6, D1 antagonist -30* and USP1-UAF1 inh -15%.
For Cc1[nH]c2ccc(C(=O)N3CCN(c4ccccc4F)CC3)cc2c1C the results were TRHR enhancer -1, TRHR agonist 0, D1 agonist 1, D1 potentiator 1, D1 antagonist -6 and USP1-UAF1 inh -9%.
Cc1cc(N2CCN(C)CC2)ccc1NC(=O)c1ccc(-c2ccc(Cl)cc2)o1 was read as TRHR enhancer 1, TRHR agonist 0, D1 agonist 16, D1 potentiator -4, D1 antagonist -62* and USP1-UAF1 inh -1%.
`COc1ccc(NC(=O)C(OC(=O)CNC(=O)c2ccccc2)c2ccccc2)cc1Cl` (configuration not stated) gave TRHR enhancer -2, TRHR agonist -3, D1 agonist 3, D1 potentiator 3 and D1 antagonist 12.
Screening Cc1ccc(-c2ccc(S(=O)(=O)Nc3cccnc3)cc2)cc1 returned TRHR enhancer 14, TRHR agonist 0, D1 agonist 5, D1 potentiator -4, D1 antagonist -10 and USP1-UAF1 inh -20%.
`Cc1ccc(-n2cnnn2)c2cccnc12` gave TRHR enhancer 6, TRHR agonist 0, D1 agonist 6, D1 potentiator -1, D1 antagonist 0 and USP1-UAF1 inh -12%.
CCc1ccc(NC(=S)N2CCCC2)cc1 was read as TRHR enhancer -9, TRHR agonist 0, D1 agonist 0, D1 potentiator -2, D1 antagonist 0 and USP1-UAF1 inh -8%.
Screening CC(=O)c1ccc(NC(=O)Cn2c(=O)n(Cc3ccco3)c(=O)c3sc4ccccc4c32)cc1 returned TRHR enhancer 10, TRHR agonist 1, D1 agonist 2, D1 potentiator 0, D1 antagonist -3 and USP1-UAF1 inh -24%.
Screening NC(=S)n1[nH]c(-c2ccc([N+](=O)[O-])cc2)c(N=Nc2ccccc2[N+](=O)[O-])c1=O returned TRHR enhancer 11, TRHR agonist 1, D1 agonist 2, D1 potentiator -12, D1 antagonist -51* and USP1-UAF1 inh -15%.
For CCOc1c(Br)cc(C2CC(=O)Nc3cc4c(cc32)OCO4)cc1OC (configuration not stated) the results were TRHR enhancer 5, TRHR agonist -1, D1 agonist -1, D1 potentiator 5, D1 antagonist 7 and USP1-UAF1 inh inconclusive.
Screening CCCn1c(CN2CCN(c3ccc(OC)cc3)CC2)nc2c1c(=O)[nH]c(=O)n2C returned TRHR enhancer 7, TRHR agonist -1, D1 agonist 0, D1 potentiator 3, D1 antagonist -16 and USP1-UAF1 inh -7%.
For CCOC(=O)C1CCN(S(=O)(=O)c2cc(-c3onc(C)c3C)ccc2C)CC1 the results were TRHR enhancer 10, TRHR agonist 0, D1 agonist 2, D1 potentiator -4, D1 antagonist -36* and USP1-UAF1 inh 14%.
COc1ccccc1NC(=O)CSCc1cc(=O)c2cccc(Cl)c2[nH]1 was read as TRHR enhancer 4, TRHR agonist 0, D1 agonist 1, D1 potentiator -1, D1 antagonist -48* and USP1-UAF1 inh -5%.
COc1ccc(NC(=O)CSc2nc(-c3cccs3)cc(C(F)(F)F)c2C#N)cc1 was read as TRHR enhancer 0, TRHR agonist 2, D1 agonist 14, D1 potentiator 2, D1 antagonist -3 and USP1-UAF1 inh -17%.
Screening O=C(Nc1ccccc1)c1cnc(N2CCCCC2)c2ccccc12 returned TRHR enhancer 0, TRHR agonist 0, D1 agonist 0, D1 potentiator -2, D1 antagonist 10 and USP1-UAF1 inh -7%.
